Measurements: the supplement of paper PMC10849652
Of roughly 7,900 targets only a part is listed; those with a hit were picked by preference. About 0.6% of all pairs of compound and target were hits.

These targets were tested with C1=CC2=C(C=CC(=C2)/C=C\3/C(=O)NC(=NCC4=CC=CS4)S3)N=C1 (assay: log2 fold change, soluble protein after heating vs DMSO (PISA); higher = thermal stabilisation; K562 cells, 10 uM, 30 min; active = over 0.2 and 3.5 SD of the protein, either way, in both replicates (recomputed)).
Outline: (§1)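 K562 cells at 2×10^6 cells/mL were exposed to 10 μM compound for 30 min, then aliquots were heated for 3 min across 48°C-58°C, pooled, and extracted in PBS containing 0.5% NP-40 at 4°C. The supernatant after 21,000xg for 90 min was taken as soluble protein and measured by TMTpro 16plex LC-MS/MS with channel sums equalised. Thermal stability is reported relative to control samples, with values from duplicates. Fold changes are given on a log2 scale.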

UniProt P42574, sequence (P42574 whole entry, looked up): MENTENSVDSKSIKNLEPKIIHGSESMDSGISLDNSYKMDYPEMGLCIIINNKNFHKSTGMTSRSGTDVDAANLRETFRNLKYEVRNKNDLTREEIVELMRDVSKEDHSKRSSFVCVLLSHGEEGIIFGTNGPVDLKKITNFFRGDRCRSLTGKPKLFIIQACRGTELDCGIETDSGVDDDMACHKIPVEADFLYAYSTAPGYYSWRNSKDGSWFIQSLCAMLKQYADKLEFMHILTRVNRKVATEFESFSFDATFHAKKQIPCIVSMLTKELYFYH
UniProt P51790, sequence (P51790 whole entry, looked up): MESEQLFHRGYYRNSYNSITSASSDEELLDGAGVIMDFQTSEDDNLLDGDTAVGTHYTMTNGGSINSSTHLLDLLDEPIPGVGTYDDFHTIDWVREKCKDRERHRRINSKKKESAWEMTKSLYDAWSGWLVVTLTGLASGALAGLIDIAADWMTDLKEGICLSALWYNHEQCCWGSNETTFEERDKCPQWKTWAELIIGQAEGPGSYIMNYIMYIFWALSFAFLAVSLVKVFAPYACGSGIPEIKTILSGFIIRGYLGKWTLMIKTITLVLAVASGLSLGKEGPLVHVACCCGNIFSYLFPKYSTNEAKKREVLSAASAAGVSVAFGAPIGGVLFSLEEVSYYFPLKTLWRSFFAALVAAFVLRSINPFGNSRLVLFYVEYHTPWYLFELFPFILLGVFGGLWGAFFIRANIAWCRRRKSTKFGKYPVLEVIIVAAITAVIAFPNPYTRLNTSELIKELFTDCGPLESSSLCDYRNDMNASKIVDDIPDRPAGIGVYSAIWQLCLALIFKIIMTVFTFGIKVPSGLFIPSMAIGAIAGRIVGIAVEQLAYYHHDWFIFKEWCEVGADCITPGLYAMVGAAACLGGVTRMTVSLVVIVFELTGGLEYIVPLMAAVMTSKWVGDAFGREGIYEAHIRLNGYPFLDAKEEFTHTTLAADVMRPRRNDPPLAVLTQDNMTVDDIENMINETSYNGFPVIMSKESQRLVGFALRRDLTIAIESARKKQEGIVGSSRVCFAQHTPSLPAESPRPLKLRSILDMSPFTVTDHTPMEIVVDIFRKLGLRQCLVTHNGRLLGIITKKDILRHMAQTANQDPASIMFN
UniProt Q8N4Q1, sequence (Q8N4Q1 whole entry, looked up): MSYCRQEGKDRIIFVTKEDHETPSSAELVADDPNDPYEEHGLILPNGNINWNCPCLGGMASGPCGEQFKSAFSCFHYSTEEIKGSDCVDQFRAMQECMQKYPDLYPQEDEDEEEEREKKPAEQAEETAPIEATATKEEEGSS
UniProt Q8N1A6, sequence (Q8N1A6 whole entry, looked up): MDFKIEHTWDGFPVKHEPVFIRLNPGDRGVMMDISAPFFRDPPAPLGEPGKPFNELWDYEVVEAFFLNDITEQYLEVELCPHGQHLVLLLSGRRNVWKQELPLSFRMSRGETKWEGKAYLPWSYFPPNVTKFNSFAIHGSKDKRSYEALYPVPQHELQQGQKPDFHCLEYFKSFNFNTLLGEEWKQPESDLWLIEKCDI
UniProt O14578, sequence (O14578 whole entry, looked up): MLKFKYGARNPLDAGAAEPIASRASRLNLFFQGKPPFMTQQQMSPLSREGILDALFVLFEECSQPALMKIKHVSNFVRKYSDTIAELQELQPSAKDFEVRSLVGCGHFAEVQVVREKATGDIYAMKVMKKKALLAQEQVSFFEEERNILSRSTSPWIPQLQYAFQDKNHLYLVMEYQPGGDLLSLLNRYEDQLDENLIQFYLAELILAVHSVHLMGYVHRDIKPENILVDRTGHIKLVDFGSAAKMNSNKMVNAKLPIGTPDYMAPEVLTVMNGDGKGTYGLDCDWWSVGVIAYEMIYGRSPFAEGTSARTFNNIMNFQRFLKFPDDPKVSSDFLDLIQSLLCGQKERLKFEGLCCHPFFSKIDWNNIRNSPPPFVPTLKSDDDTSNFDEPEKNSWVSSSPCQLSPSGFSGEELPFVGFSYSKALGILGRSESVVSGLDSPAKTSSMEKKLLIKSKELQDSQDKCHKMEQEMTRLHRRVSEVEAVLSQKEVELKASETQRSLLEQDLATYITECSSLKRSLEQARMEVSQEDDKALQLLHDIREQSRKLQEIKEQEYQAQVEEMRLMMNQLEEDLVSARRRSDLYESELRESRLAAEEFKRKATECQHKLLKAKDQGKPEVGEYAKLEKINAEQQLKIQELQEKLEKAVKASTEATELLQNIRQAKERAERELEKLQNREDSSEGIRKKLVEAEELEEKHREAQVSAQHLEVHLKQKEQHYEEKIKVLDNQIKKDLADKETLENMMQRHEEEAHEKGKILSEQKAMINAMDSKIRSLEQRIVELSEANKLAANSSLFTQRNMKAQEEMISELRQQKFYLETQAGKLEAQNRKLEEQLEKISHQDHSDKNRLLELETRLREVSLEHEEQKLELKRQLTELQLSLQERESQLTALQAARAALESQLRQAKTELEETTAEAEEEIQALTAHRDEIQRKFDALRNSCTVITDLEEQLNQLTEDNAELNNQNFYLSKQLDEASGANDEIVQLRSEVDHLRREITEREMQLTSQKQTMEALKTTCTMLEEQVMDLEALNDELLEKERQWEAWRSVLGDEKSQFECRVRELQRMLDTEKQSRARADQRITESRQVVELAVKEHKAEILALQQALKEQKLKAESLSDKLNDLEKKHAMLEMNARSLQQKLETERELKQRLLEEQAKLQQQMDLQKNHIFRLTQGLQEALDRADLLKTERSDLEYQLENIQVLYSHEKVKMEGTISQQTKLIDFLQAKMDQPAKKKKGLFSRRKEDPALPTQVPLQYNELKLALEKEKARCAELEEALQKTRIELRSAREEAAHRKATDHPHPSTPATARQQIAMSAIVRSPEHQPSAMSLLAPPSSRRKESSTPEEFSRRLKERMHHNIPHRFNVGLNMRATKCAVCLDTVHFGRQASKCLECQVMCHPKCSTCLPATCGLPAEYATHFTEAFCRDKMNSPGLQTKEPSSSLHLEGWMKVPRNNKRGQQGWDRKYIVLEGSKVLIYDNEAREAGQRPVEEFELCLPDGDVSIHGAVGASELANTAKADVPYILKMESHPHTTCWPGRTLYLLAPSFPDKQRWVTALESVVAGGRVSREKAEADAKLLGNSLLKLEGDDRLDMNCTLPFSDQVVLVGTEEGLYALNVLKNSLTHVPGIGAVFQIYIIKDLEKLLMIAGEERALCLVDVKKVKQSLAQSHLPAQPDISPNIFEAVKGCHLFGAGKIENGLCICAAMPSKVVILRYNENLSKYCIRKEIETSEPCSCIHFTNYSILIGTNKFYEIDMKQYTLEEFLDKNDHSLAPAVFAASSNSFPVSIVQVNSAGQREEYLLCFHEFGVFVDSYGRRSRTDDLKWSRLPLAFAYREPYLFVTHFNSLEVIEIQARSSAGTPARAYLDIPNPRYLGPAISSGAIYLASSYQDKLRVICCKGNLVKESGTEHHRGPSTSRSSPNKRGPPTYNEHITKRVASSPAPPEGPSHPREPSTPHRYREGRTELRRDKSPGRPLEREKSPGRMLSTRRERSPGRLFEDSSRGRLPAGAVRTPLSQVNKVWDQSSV
UniProt Q9Y6H1, sequence (Q9Y6H1 whole entry, looked up): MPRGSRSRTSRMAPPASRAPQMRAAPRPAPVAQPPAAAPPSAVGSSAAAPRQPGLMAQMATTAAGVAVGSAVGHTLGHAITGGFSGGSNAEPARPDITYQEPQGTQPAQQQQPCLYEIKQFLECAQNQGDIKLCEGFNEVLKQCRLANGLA
UniProt Q8NHZ8, sequence (Q8NHZ8 whole entry, looked up): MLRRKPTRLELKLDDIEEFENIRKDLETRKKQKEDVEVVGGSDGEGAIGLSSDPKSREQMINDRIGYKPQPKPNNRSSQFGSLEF
UniProt Q16740, sequence (Q16740 whole entry, looked up): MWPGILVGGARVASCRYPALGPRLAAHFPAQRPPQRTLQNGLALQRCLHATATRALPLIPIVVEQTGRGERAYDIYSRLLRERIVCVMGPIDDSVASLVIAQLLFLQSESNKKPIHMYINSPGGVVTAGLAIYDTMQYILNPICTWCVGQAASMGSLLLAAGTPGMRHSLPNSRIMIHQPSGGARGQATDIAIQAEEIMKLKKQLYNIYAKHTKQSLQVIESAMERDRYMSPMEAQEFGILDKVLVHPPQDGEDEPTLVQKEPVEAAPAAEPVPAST
UniProt Q00534, sequence (Q00534 whole entry, looked up): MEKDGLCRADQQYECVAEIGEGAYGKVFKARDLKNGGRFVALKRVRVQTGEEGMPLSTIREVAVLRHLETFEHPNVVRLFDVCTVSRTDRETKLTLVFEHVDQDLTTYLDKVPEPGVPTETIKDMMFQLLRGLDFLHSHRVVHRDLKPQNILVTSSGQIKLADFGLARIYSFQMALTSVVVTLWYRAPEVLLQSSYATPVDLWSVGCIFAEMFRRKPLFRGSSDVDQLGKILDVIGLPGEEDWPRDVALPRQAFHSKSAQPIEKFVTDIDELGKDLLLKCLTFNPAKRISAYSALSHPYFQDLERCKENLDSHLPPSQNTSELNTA
UniProt Q01459, sequence (Q01459 whole entry, looked up): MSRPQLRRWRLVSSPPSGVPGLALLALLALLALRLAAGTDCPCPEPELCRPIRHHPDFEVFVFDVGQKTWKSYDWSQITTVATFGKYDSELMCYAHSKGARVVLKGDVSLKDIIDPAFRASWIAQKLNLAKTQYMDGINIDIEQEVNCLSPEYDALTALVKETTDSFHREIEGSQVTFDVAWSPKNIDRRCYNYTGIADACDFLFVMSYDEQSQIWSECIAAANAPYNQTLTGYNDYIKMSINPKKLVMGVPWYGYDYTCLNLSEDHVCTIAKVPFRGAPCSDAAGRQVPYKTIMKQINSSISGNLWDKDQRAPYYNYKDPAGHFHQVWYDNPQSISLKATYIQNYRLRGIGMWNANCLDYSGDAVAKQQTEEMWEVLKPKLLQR
UniProt Q5JTJ3, sequence (Q5JTJ3 whole entry, looked up): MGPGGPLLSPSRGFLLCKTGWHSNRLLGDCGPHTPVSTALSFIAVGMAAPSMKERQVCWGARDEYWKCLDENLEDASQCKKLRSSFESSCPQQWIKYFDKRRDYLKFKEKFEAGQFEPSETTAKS

log2 fold change, active:
CDC26 (UniProt Q8NHZ8) -0.542

log2 fold change, inactive:
CDC37L1 (UniProt Q7L3B6) 0.054
CCNB1 (UniProt P14635) 0.013
CIT isoform 4 (UniProt O14578) -0.176
CALCOCO2 isoform 4 (UniProt Q13137) 0.022
CLCN3 isoform 2 (UniProt P51790) 0.024
CHCHD2 (UniProt Q9Y6H1) 0.028
CCNH (UniProt P51946) -0.045
CRK (UniProt P46108) -0.011
CHCHD1 (UniProt Q96BP2) -0.135
CALB1 (UniProt P05937) -0.033
CDK6 (UniProt Q00534) 0.027
COASY isoform 2 (UniProt Q13057) 0.032
CHD3 isoform 3 (UniProt Q12873) 0
CHCHD4 isoform 2 (UniProt Q8N4Q1) -0.067
CASP3 (UniProt P42574) -0.005
CSNK2B (UniProt P67870) 0.123
CSTF3 (UniProt Q12996) 0.014
C4orf33 (UniProt Q8N1A6) 0.072
COCH (UniProt O43405) -0.098
CD53 (UniProt P19397) 0.064
CD55 isoform 7 (UniProt P08174) -0.121
CLASP2 isoform 3 (UniProt O75122) 0.081
CRTC2 (UniProt Q53ET0) 0.093
C1D (UniProt Q13901) -0.246
COA6 isoform 2 (UniProt Q5JTJ3) 0.023
CRKL (UniProt P46109) 0.047
CPT1A (UniProt P50416) -0.028
CCAR2 isoform 2 (UniProt Q8N163) 0.071
CIR1 (UniProt Q86X95) -0.054
CTBS (UniProt Q01459) 0.039
CLUH, A0A494C0R8 0.127
CAD (UniProt P27708) 0.125
CLPP (UniProt Q16740) 0.042
CD63 (UniProt P08962) -0.027
COPS4 (UniProt Q9BT78) 0.036

What follows are targets tested with C1=CC2=NC=CN=C2C=C1/C=C/3\C(=O)NC(=O)S3 in the same assay as above.
Outline: as §1

log2 fold change, active:
CSNK2B (UniProt P67870) 0.324
C4orf33 (UniProt Q8N1A6) -0.287

log2 fold change, inactive:
CDC37L1 (UniProt Q7L3B6) 0.068
CCNB1 (UniProt P14635) 0.006
CIT isoform 4 (UniProt O14578) 0.13
CALCOCO2 isoform 4 (UniProt Q13137) -0.043
CLCN3 isoform 2 (UniProt P51790) -0.002
CHCHD2 (UniProt Q9Y6H1) 0.032
CCNH (UniProt P51946) 0.031
CRK (UniProt P46108) 0.03
CHCHD1 (UniProt Q96BP2) -0.003
CALB1 (UniProt P05937) 0.055
CDK6 (UniProt Q00534) 0.018
COASY isoform 2 (UniProt Q13057) 0.01
CHD3 isoform 3 (UniProt Q12873) 0.034
CHCHD4 isoform 2 (UniProt Q8N4Q1) 0.012
CASP3 (UniProt P42574) -0.001
CSTF3 (UniProt Q12996) 0.077
COCH (UniProt O43405) 0.007
CD53 (UniProt P19397) 0.01
CD55 isoform 7 (UniProt P08174) -0.015
CLASP2 isoform 3 (UniProt O75122) -0.013
CDC26 (UniProt Q8NHZ8) 0.025
CRTC2 (UniProt Q53ET0) 0.073
C1D (UniProt Q13901) 0.068
COA6 isoform 2 (UniProt Q5JTJ3) 0.062
CRKL (UniProt P46109) 0.006
CPT1A (UniProt P50416) -0.096
CCAR2 isoform 2 (UniProt Q8N163) 0
CIR1 (UniProt Q86X95) -0.029
CTBS (UniProt Q01459) 0.013
CLUH, A0A494C0R8 0.235
CAD (UniProt P27708) -0.011
CLPP (UniProt Q16740) 0.003
CD63 (UniProt P08962) 0.069
COPS4 (UniProt Q9BT78) -0.006
